The list is not random: actives were taken first. Their share in the collection is about 10%.
VP16 counter: inhibits Gal4-VP16 luciferase reporter, ROR gamma counter-screen; Drosophila S2 Gal4-VP16 UAS-luciferase, luminescence, 20 h; Potency, µM (titrated, usually from 53.6 µM), inactives show at the highest dose activity, negative = inhibition, usual class: inhibitors; 3.5% of 310,000 active; AID 2546;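 also: Gal4-VP16 expression switched on by copper sulfate through the metallothionein promoter; % is scaled to controls: 0 for no effect and ±100 for the full control effect; nearly all actives have a fitted effect of over 50% in size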
KB-V1 MDR tox: KB-V1 MDR subline cytotoxicity; KB-V1 MDR cells viability, CellTiter-Glo, 72 h; Potency, µM (highest dose often 46.1 µM), usual class: cytotoxic; 3.4% of 400,000 active; also: % is scaled to controls: 0 for no effect and ±100 for the full control effect; nearly all actives have a fitted effect of over 60% in size
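Luminescent ATP read-out (CellTiter-Glo, 10 min) measures survival of drug-selected KB-V1 MDR cells after 72 h, 37 degrees C compound exposure. Medium: phenol-red-free DMEM, 10% FBS. Values from fitted concentration-response curves.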
KB-3-1 tox: KB-3-1 parental cell cytotoxicity; KB-3-1 viability, CellTiter-Glo ATP luminescence, 72 h; Potency, µM (top dose mostly 46.1 µM), hits mostly cytotoxic; AID 1347075; 1.4% of 400,000 active; also: % is scaled to controls: 0 for no effect and ±100 for the full control effect; nearly all actives have a fitted effect of over 60% in size
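KB-3-1 cells, DMEM (no phenol red) + 10% FBS; compound by pin transfer, 72 h, 37 °C. Readout: CellTiter-Glo luminescence after 10 min. Data normalized, curve-fitted.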
MCF10A rereplic: induces DNA re-replication in MCF 10a normal breast cells; Potency, µM (titrated, usually from 46.1 µM), without a hit: at the top dose activity, positive = re-replication, hits mostly activators; AID 624296; 2.9% of 350,000 active; MCF 10A DNA re-replication, Hoechst nuclear intensity, 48 h; also: % of control where 0% means no effect; nearly all actives have a fitted effect of over 50% in size
SW480 rereplic: induces DNA re-replication in SW480 colon adenocarcinoma cells | SW480 DNA re-replication, Hoechst DNA content imaging, 48 h | Potency, µM (top dose mostly 46.1 µM), inactives show top-dose re-replication activation, hits mostly activators | 1.8% of 340,000 active; also: % of control where 0% means no effect; nearly all actives have a fitted effect of over 55% in size
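Hoechst fluorescence of nuclei (405 nm excitation, 500-530 nm emission) measured by plate-scanning imager after 48 hr compound exposure at 37 C; re-replication scored as increased number of nuclei with elevated intensity.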
RORgamma inh: inhibitors of mouse ROR gamma transcriptional activity | 5.4% of 310,000 active | Potency, µM (series often up to 53.6 µM), for the others: at the top dose activity change, negative = inhibition, usual class: inhibitors | Drosophila S2 Gal4-RORgamma UAS-luciferase reporter, 20 h | AID 2551 | P51450; also: % is scaled to controls: 0 for no effect and ±100 for the full control effect; nearly all actives have a fitted effect of over 60% in size
Target sequence (P51450 whole entry, looked up, the tested form may be a part): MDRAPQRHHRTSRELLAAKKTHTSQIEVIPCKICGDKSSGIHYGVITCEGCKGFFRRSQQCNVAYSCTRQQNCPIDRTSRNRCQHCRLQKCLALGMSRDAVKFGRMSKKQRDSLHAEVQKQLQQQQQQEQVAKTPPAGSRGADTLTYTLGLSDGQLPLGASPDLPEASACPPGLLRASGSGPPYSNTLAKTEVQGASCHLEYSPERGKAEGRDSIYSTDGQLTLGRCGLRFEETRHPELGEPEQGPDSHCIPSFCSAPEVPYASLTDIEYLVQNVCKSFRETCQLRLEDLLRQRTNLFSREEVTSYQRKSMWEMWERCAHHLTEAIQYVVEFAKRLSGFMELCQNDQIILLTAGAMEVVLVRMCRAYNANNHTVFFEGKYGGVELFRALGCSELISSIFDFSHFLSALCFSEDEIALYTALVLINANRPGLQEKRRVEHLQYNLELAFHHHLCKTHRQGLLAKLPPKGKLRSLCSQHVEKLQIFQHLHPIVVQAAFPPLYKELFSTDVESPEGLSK
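Drosophila S2 cells stably expressing Gal4-DBD/mouse RORγ fusion under metallothionein promoter plus UAS-luciferase; compound 1 h, then 700 uM CuSO4 induction for 20 h at ambient temperature; inhibition read as reduced luminescence.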
* hit, by the source's call; [ ] = remark or other dose. Calls follow the shape of the dose curve; as a rule, active = well fitted curve in the direction sought with a large enough effect; inconclusive = small, poorly fitted or top-dose-only effect, or another doubt; inactive = no such curve, though single readings can be large; an effect the other way counts as inactive or inconclusive. Potency is read from the fitted curve at half-maximal effect.

`CC(=O)Nc1ccc(S(=O)(=O)Nc2cccc(-c3ccc(N4CCC(C)CC4)nn3)c2)cc1` gave KB-V1 MDR tox inactive and KB-3-1 tox inactive.
Cc1cc(NS(=O)(=O)c2ccccc2)c(C)c(Cl)c1O was read as VP16 counter inconclusive, KB-V1 MDR tox 21µM*, KB-3-1 tox inconclusive, MCF10A rereplic -1%, SW480 rereplic 3% and RORgamma inh inconclusive.
Screening COc1ccc(C)cc1NC(=O)C(=O)NCC(c1cccnc1)N1CCN(c2ccccc2F)CC1 (stereo unspecified) returned KB-V1 MDR tox inactive and KB-3-1 tox inactive.
`Cc1ccc(-n2c(SCC(=O)N/N=C/c3c(C)nn(-c4ccccc4)c3C)nc3ccccc3c2=O)cc1` gave VP16 counter -7%, KB-V1 MDR tox inactive, KB-3-1 tox inactive, MCF10A rereplic 18%, SW480 rereplic -3% and RORgamma inh 44%.
For CC1(C)O[C@@H]2O[C@H]([C@H](O)CO/N=C3/[C@H]4O[C@@H]4[C@@H](O)[C@H]4[C@H]3CCn3c(=O)n(-c5ccccc5)c(=O)n34)[C@@H](O)[C@@H]2O1 the results were VP16 counter 3%[10 µM] and RORgamma inh 19%[10 µM].
`CCCCCCCCCCCCCCCCCCOC[C@H](COP(=O)([O-])OCC[N+](C)(C)C)OC(C)=O` gave VP16 counter 6% and RORgamma inh -2%.
Screening CC(C)Cn1nc(NC(=O)C(C)(C)C)c2cc3ccccc3nc21 returned VP16 counter -5%, KB-V1 MDR tox inactive, KB-3-1 tox inactive, MCF10A rereplic 23µM*, SW480 rereplic inconclusive and RORgamma inh 2%.
Cc1ccc(CN(C(=O)c2ccc(C(C)(C)C)cc2)c2ccccn2)o1 was read as KB-V1 MDR tox inactive and KB-3-1 tox inactive.
For CCOC(=O)Cc1c(C)nc2c(-c3ccccc3)c(C)[nH]n2c1=O the results were VP16 counter 2%, KB-V1 MDR tox inactive, KB-3-1 tox inactive, MCF10A rereplic -5%, SW480 rereplic 3% and RORgamma inh 34%.
For O=C(CSCc1ccc(Cl)cc1)Nc1nccs1 the results were VP16 counter 0%, KB-V1 MDR tox inactive, KB-3-1 tox inactive, MCF10A rereplic -17%, SW480 rereplic -2% and RORgamma inh 14µM*.
`Cc1ccccc1C(c1c(C)n(C)n(-c2ccccc2)c1=O)c1c(C)n(C)n(-c2ccccc2)c1=O` gave KB-V1 MDR tox inactive and KB-3-1 tox inactive.
`CCOc1cc(Cl)c(NC(=O)CC)cc1OCC` gave VP16 counter -14%, KB-V1 MDR tox inactive, KB-3-1 tox inactive, MCF10A rereplic -1%, SW480 rereplic 18µM* and RORgamma inh -20%.
For COc1ccccc1OCCCc1c(C)n[nH]c1C the results were VP16 counter 3%, KB-V1 MDR tox 16µM*, KB-3-1 tox inactive, MCF10A rereplic -7%, SW480 rereplic -11% and RORgamma inh -4%.
Screening Cn1c(=O)c2cc(C(=O)N3CCN(c4ccc(Cl)cc4)CC3)sc2c2ccccc21 returned KB-V1 MDR tox inactive and KB-3-1 tox inactive.
For Cc1ccc(Cn2c(O)c(N=O)c3ccccc32)cc1 the results were VP16 counter inconclusive, KB-V1 MDR tox inactive, KB-3-1 tox inactive, MCF10A rereplic 0%, SW480 rereplic 17% and RORgamma inh -23%.
Screening CC(C)(C)c1cc(C2=CSC3=NCCN23)cc(C(C)(C)C)c1O returned VP16 counter inconclusive, KB-V1 MDR tox inconclusive, KB-3-1 tox inactive, MCF10A rereplic inconclusive, SW480 rereplic inconclusive and RORgamma inh inconclusive.
O=C(NC1CCN(Cc2ccccc2)CC1)C12CC3CC(CC(C3)C1)C2 was read as VP16 counter 3%, KB-V1 MDR tox 26µM*, KB-3-1 tox inactive, MCF10A rereplic 7%, SW480 rereplic 0% and RORgamma inh inconclusive.
C=C(C)COc1ccc(-c2n[nH]c(C)c2-c2ccc(OC)c(OC)c2)c(O)c1 was read as VP16 counter 7.1µM*, KB-V1 MDR tox 5.8µM*, KB-3-1 tox 6.5µM*, MCF10A rereplic inconclusive, SW480 rereplic 25% and RORgamma inh 1.4µM*.
For COc1cccc(NC(=S)NC(=O)Cc2ccc(Cl)cc2)c1 the results were VP16 counter 7.1µM*, KB-V1 MDR tox inactive, KB-3-1 tox inactive, MCF10A rereplic 1%, SW480 rereplic 6% and RORgamma inh 7.1µM*.
CC1CCCCN1S(=O)(=O)c1ccc(C(=O)Nc2nnc(-c3ccccn3)o2)cc1 (stereo unspecified) was read as VP16 counter 5µM*, KB-V1 MDR tox inconclusive, KB-3-1 tox inconclusive, MCF10A rereplic inconclusive, SW480 rereplic inconclusive and RORgamma inh 2µM*.
Screening Cc1cc(/C=C/c2c(C)cnc3ccccc23)ccc1N(C)C returned KB-V1 MDR tox 16µM* and KB-3-1 tox inconclusive.
CC(C)c1ccc(Cc2cn3cc(-c4cc5ccccc5oc4=O)nc3s2)cc1 was read as KB-V1 MDR tox inconclusive and KB-3-1 tox 0.58µM*.
For COc1ccc([C@@H]2CC(=O)c3c(O)cc(O[C@@H]4O[C@H](CO[C@@H]5O[C@@H](C)[C@H](O)[C@@H](O)[C@H]5O)[C@@H](O)[C@H](O)[C@H]4O)cc3O2)cc1 the results were VP16 counter -2% and RORgamma inh -10%.
Screening O=C(CN1CCN(c2ccccc2)CC1)Nc1ccc(Oc2ccccc2)cc1 returned VP16 counter 15%, KB-V1 MDR tox 23µM*, KB-3-1 tox inactive, MCF10A rereplic 1%, SW480 rereplic -2% and RORgamma inh 24%.
`CCOC(=O)C1=C(C)NC(c2cccs2)C(=O)N1` (stereo unspecified) gave VP16 counter -14%, KB-V1 MDR tox inactive, KB-3-1 tox inactive, MCF10A rereplic 13%, SW480 rereplic inconclusive and RORgamma inh 7%.
CC(C)Oc1cccc(C(=O)C2CCCN(C(=O)c3cc(C(F)(F)F)[nH]n3)C2)c1 (stereo unspecified) was read as VP16 counter inconclusive, KB-V1 MDR tox 21µM*, KB-3-1 tox inconclusive, MCF10A rereplic 7%, SW480 rereplic -9% and RORgamma inh inconclusive.
COc1ccc(C2c3[nH]c4ccccc4c3CC3C(=O)N(CCc4ccc(OC)c(OC)c4)CC(=O)N32)cc1 (stereo unspecified) was read as VP16 counter -2% and RORgamma inh inconclusive.
`O=C(CCN1C(=O)/C(=C\c2ccccc2Cl)SC1=S)N1CCN(c2ccccc2)CC1` gave VP16 counter -6%, KB-V1 MDR tox inconclusive, KB-3-1 tox inconclusive, MCF10A rereplic 6.5µM*, SW480 rereplic -2% and RORgamma inh -23%.

Compound activity from PubChem BioAssay.
